Structures are written as SMILES. The source made the active and inactive calls.

Assay [1] has as its system PRMT1 (protein arginine N-methyltransferase 1). The experiment in a line: small molecules binding arginine methyltransferase PRMT1 – biochemical, small-molecule microarray, 635 nm fluorescence, primary screen (AID 1088).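 Further: binding of Prmt1 protein to compounds spotted on small-molecule microarray slides.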 The following applies: higher = more signal.
Assay [2] in a line: growth effects on S. cerevisiae YJM789 – YJM789 clinical isolate, OD600, 24 h, basal, primary screen (AID 1089).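 Further: growth of clinical yeast isolate S. cerevisiae YJM 789 seeded 1000 cells per well; test concentration not given here.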 As to conditions: higher = more signal, called active from +8 up or from −8 down.
A short description of assay [3]: S. pombe growth modifiers, basal conditions – strain 972, OD600, 24 h, no modulator, primary screen (AID 1090).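 Further: basal condition with compound alone and no growth modifier present; test concentration not given here.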 As to conditions: S. pombe 972 growth, higher = more signal, called active from +8 up or from −8 down.
Assay [4] can be described thus: budding yeast growth modifiers under rapamycin – strain BY4716, OD600, 96 h, primary screen (AID 1091). Further: test concentration not given here. The following applies: S. cerevisiae BY4716 + rapamycin, higher = more signal, called active from +8 up or from −8 down.
For assay [5], the target named is Torsin-1A-interacting protein 2 (Homo sapiens) (UniProt Q8NFQ8). Description: small molecules binding lysate-expressed LULL1 – cell lysate, human LULL1 lysate, 635/667 nm fluorescence, primary screen (AID 1092).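 Further: probe is lysate of COS7 cells overexpressing human LULL1; score merges per-feature 667 nm fluorescence with signal-to-noise.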 The following applies: small-molecule microarray, hLULL1 lysate binding, 635 nm fluorescence; higher = more signal.
Chain of Torsin-1A-interacting protein 2 (Homo sapiens) (Q8NFQ8 whole entry, looked up): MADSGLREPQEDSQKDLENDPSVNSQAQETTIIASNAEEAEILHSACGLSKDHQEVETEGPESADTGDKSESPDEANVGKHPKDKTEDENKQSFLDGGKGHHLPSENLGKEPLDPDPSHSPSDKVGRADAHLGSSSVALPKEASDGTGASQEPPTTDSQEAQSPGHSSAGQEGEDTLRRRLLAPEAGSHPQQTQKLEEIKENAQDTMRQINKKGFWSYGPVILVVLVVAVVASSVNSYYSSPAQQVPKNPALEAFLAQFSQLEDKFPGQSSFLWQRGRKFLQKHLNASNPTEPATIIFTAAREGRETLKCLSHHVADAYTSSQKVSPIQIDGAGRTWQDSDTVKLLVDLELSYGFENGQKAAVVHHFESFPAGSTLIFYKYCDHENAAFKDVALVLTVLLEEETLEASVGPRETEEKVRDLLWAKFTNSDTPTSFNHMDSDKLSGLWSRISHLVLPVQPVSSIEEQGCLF
Assay [6] is described as follows: optical density change of DRC41 E. coli – strain DRC41, OD650, 24 h, E. coli filamentation project, primary screen (AID 1093).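 Further: MC1000 strain lacking acrAB efflux and sulA so SOS filamentation is blocked; test concentration not given here.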 The following applies: E. coli DRC41 growth, higher = more signal, called active from +8 up or from −8 down.
The nature of assay [7]: probe aLefty2 binding to arrayed compounds – biochemical, biotinylated probe, 635/667 nm fluorescence, primary screen (AID 1094).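 Further: score merges spot fluorescence near 667 nm with spot signal-to-noise ratio.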 The following applies: small-molecule microarray, higher = more signal.
In assay [8] the test system is Noggin (protein binding on small-molecule microarray). The experiment in a line: small molecules binding Noggin protein – biochemical, 635/667 nm fluorescence, primary screen (AID 1095).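 Further: score merges 667 nm feature fluorescence with signal to noise over triplicate slides.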 As to conditions: 635 nm fluorescence, higher = more signal.
The target in assay [9] is Neurogenic locus notch homolog protein 3 (Homo sapiens) (UniProt Q9UM47). The experiment in a line: small molecules binding NOTCH3 protein – biochemical, 635/667 nm fluorescence, primary screen (AID 1096). As to conditions: small-molecule microarray, 635 nm fluorescence, higher = more signal.
Chain of Neurogenic locus notch homolog protein 3 (Homo sapiens) (Q9UM47 whole entry, looked up): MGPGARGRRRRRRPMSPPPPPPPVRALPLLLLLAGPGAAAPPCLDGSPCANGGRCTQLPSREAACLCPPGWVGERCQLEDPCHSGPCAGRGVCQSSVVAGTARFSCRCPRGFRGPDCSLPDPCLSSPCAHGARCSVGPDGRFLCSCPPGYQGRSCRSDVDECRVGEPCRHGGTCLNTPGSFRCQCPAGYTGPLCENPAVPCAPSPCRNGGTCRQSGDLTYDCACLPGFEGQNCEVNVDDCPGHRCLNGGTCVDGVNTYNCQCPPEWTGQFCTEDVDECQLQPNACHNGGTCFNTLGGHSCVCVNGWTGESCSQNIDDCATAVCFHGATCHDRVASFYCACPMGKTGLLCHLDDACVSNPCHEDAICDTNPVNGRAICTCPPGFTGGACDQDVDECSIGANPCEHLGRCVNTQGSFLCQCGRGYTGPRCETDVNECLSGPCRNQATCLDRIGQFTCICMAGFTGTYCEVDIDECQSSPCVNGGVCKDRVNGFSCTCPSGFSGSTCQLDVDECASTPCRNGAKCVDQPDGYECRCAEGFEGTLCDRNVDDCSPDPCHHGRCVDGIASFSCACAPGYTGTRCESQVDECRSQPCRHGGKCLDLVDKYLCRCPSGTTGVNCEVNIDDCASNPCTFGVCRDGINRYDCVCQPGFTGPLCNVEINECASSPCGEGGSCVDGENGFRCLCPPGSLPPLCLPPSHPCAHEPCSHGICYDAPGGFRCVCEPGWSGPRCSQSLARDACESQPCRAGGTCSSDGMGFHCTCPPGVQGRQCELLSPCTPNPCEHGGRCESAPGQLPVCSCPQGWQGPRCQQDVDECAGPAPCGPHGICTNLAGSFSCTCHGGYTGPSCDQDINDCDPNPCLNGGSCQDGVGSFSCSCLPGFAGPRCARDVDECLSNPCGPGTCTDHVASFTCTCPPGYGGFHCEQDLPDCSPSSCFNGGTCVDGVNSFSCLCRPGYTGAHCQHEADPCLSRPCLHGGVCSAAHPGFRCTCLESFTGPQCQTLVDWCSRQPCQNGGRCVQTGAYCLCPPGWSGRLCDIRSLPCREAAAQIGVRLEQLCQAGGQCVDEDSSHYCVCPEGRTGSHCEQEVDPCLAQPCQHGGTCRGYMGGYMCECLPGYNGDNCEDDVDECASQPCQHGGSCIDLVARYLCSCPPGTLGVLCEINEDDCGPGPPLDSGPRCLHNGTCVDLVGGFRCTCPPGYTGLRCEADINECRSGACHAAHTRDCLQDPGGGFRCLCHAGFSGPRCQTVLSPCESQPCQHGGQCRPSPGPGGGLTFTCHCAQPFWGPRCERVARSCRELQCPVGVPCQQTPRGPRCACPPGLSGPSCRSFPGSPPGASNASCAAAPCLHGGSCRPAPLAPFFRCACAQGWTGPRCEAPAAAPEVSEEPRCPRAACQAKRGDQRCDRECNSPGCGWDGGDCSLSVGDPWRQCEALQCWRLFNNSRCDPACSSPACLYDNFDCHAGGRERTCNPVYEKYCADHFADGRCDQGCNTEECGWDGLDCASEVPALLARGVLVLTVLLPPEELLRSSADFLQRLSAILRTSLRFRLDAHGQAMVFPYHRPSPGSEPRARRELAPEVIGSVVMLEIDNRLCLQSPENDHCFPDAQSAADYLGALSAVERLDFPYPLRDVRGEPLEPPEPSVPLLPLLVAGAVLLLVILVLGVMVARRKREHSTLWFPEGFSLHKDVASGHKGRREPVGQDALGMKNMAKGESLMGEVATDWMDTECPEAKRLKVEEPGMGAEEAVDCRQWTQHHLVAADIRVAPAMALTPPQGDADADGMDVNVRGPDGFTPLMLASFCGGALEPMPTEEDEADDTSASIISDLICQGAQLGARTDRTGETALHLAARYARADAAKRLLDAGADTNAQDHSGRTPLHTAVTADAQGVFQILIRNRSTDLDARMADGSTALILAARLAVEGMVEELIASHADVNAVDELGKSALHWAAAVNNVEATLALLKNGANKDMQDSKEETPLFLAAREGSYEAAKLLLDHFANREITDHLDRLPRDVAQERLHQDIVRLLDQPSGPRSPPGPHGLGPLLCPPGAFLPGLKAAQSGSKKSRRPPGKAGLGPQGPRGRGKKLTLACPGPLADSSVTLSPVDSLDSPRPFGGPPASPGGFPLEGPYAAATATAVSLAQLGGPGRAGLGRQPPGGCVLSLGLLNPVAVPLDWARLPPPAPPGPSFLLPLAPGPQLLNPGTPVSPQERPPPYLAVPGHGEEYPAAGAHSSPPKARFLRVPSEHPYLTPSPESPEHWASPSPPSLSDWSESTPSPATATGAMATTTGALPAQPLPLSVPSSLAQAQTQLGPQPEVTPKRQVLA
A short description of assay [10]: probe aEGFR binding to arrayed compounds – biochemical, biotinylated probe, 635/667 nm fluorescence, primary screen (AID 1097).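 Further: probe is a biotinylated anti-EGFR antibody binding compounds printed on slides; score combines fluorescence near 667 nm and signal to noise of each spot.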 The following applies: small-molecule microarray, higher = more signal.
For assay [11], the system named is Plasmodium falciparum Sir2 (PF13_0152, Sir2A). Description: Plasmodium falciparum Sir2A binding compounds – biochemical, small-molecule microarray, 635 nm fluorescence, primary screen (AID 1098).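 Further: score merges spot fluorescence intensity with its signal-to-noise ratio.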 The following applies: fluorescence 635 nm, higher = more signal.
Assay [12] can be described thus: probe aDKK1 binding to arrayed compounds – biochemical, biotinylated probe, 635/667 nm fluorescence, primary screen (AID 1099).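 Further: score merges 667nm spot fluorescence with signal to noise across triplicate slides; reference of the scale not given here.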 The following applies: small-molecule microarray, higher = more signal.
The nature of assay [13]: probe aCHRDL2 binding to arrayed compounds – biochemical, biotinylated probe, 635/667 nm fluorescence, primary screen (AID 1100). The following applies: small-molecule microarray, higher = more signal.
The nature of assay [14]: change in splice reporter luminescence, either direction, cell-based, HEK293, spliceosome inhibition project, primary screen (AID 1101).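 Further: HEK293 cells carrying a splicing-competent luciferase reporter gene; test concentration not given here.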 As to conditions: HEK293 splicing luciferase reporter, 24 h, higher = more signal, called active from +8 up or from −8 down.
For assay [15], the target named is Fibroblast growth factor 10 (Homo sapiens) (UniProt O15520). The experiment in a line: compounds binding fibroblast growth factor 10 – biochemical, small-molecule microarray, 635 nm fluorescence, primary screen (AID 1102). As to conditions: FGF10 binding, fluorescence 635 nm, higher = more signal.
Chain of Fibroblast growth factor 10 (Homo sapiens) (O15520 whole entry, looked up): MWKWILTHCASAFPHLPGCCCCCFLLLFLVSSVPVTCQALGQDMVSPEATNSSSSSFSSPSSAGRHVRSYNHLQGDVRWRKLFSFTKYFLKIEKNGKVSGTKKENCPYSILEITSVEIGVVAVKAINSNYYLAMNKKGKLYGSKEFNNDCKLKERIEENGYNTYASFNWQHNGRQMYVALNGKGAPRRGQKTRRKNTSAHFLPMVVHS
Assay [16] relates to glycogen synthase kinase-3 (GSK3A per assay name; protocol says GSK3B). The experiment in a line: compounds binding glycogen synthase kinase-3 – biochemical, small-molecule microarray, 635 nm fluorescence, GSK3A, primary screen (AID 1103). Further: the record names both GSK3A and GSK3B. As to conditions: fluorescence 635 nm, higher = more signal.
Assay [17] addresses Epidermal growth factor receptor (Homo sapiens) (UniProt P00533). The experiment in a line: compounds binding epidermal growth factor receptor – biochemical, small-molecule microarray, 635 nm fluorescence, primary screen (AID 1104).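 Further: score merges 667 nm emission intensity with spot signal to noise over triplicate slides.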 The following applies: EGFR binding, higher = more signal.
Assay [18] addresses Follistatin-related protein 3 (Homo sapiens) (UniProt O95633). The experiment in a line: compounds binding follistatin-related protein 3 – biochemical, small-molecule microarray, 635 nm fluorescence, primary screen (AID 1105).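 Further: score merges emission near 667 nm and signal to noise per printed spot across three slides.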 As to conditions: FSTL3 binding, higher = more signal.
The target in assay [19] is Dickkopf-related protein 1 (Homo sapiens) (UniProt O94907). Description: small molecules binding DKK1 protein – biochemical, small-molecule microarray, 635 nm fluorescence scan, primary screen (AID 1106).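 Further: score merges emission near 667 nm with signal to noise over three replicate slides.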 As to conditions: higher = more signal.
Chain of Dickkopf-related protein 1 (Homo sapiens) (O94907 whole entry, looked up): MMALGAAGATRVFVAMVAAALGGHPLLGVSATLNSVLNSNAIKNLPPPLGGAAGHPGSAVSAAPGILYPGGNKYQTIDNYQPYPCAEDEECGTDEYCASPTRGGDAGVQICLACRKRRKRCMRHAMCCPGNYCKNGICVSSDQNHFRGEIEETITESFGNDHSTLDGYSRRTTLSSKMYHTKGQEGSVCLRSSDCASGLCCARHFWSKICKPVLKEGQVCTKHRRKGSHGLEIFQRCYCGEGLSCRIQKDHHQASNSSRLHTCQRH
Assay [20] has as its system Inhibin beta A chain (activin A). Description: small molecules binding activin A – biochemical, small-molecule microarray, 635 nm fluorescence scan, primary screen (AID 1107).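 Further: mouse activin A protein probed at 4.33 µg/mL on printed slides; score merges bound-protein fluorescence near 667 nm with spot signal-to-noise.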 The following applies: INHBA, higher = more signal.

Chain of Epidermal growth factor receptor (Homo sapiens) (P00533 whole entry, looked up): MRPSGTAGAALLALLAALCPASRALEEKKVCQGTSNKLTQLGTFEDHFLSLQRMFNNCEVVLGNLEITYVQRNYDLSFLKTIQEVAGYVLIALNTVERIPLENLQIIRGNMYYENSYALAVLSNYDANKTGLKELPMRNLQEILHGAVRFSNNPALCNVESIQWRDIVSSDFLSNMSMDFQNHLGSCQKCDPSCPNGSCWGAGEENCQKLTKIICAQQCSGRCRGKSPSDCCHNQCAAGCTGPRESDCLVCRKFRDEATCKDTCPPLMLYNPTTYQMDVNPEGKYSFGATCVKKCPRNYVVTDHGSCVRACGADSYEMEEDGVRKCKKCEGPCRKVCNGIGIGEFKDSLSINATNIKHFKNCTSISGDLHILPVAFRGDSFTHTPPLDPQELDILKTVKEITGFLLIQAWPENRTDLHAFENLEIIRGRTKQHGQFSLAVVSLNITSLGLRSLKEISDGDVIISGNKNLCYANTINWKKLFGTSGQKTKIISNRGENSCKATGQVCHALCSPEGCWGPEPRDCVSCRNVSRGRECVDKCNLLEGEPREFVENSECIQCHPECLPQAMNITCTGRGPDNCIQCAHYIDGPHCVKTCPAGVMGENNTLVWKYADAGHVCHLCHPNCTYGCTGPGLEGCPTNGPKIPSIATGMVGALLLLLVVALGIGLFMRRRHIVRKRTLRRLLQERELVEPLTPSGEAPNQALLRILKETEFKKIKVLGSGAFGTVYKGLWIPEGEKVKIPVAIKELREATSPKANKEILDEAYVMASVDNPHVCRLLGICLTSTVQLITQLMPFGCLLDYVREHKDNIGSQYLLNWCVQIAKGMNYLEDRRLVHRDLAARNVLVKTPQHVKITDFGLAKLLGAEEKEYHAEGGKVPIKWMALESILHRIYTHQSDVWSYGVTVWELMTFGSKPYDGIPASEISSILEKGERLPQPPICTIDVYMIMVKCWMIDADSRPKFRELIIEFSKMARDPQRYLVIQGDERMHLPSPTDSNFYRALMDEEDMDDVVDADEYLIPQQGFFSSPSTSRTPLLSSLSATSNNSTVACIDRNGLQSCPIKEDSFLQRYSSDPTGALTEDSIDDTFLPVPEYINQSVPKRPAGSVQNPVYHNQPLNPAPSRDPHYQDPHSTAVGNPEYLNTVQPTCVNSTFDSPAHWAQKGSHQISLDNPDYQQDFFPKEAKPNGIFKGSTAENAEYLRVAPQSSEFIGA
Chain of Follistatin-related protein 3 (Homo sapiens) (O95633 whole entry, looked up): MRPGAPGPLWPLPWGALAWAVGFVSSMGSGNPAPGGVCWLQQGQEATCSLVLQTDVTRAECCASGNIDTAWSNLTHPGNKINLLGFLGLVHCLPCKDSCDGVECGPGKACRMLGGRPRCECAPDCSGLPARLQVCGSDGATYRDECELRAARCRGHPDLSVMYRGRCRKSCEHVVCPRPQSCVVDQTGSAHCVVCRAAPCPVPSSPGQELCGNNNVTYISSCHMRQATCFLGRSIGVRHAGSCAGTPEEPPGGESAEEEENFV

For the compound `CC(=O)NCCCC[C@@H]1NC(=O)[C@@H]2C[C@H](C(=O)NCCCCCNC(=O)CS)[C@H](c3ccc(O)cc3)N2C1=O`, the composite z-score in [1] is 0.483; in assay [5], -0.0471; in assay [7], -0.149; in assay [8] it was 1.11; in [9], 0.108; in [10], -0.212. The composite z-score is 1.45 in assay [11]; -0.384 in assay [12]; 0.292 in [13]; -0.282 in assay [15]; -0.631 in [16]; -0.817 in [17]. Also, the composite z-score in assay [18] was -0.781; in assay [19] it was 0.527; in assay [20], 0.247. Also, the z-score is -2.05 (inactive) in assay [2]; -1.83 (inactive) in [3]; -1.55 (inactive) in [4]; 2.99 (inactive) in assay [6]; -1.88 (inactive) in assay [14].

Take `COCCOC(=O)N1C(=O)[C@@]2(c3cc(C#CCNC(N)=O)ccc31)[C@H](c1ccccc1OCCO)N1[C@H](c3ccccc3)[C@H](c3ccccc3)OC(=O)[C@H]1[C@@H]2C(=O)NC[C@H](O)c1ccccc1`: the composite z-score in [1] was 1.53; in assay [5], 3.01; in assay [7], -0.0977; in assay [8], 1.12; in assay [9], 1.1; in assay [10] it was -0.065. The composite z-score in assay [11] was determined as 1.08; in assay [12], 0.0288; in [13], 0.352; in [15] it was 1.18; in assay [16] it was 0.618; in assay [17] it was 0.134. Also, the composite z-score in assay [18] amounted to 1; in [19], 0.117; in assay [20], 0.203. Also, the z-score in assay [2] was 2.75 (inactive); in [3], 2.09 (inactive); in assay [4] it was 6.12 (inactive); in assay [6], 0.589 (inactive); in [14] it was 0.408 (inactive).

For the compound `C=C(C(=O)CC[C@H](OC(=O)c1ccccc1-c1ccccc1C(=O)O)c1ccc(CO)o1)C(C)C`, the composite z-score in [1] is 1.33; in [5], 0.662; in assay [7], -0.19; in [8], 1.67; in assay [9], 0.951; in [10], -0.101. The composite z-score is 0.75 in assay [11]; -0.209 in assay [12]; -0.558 in assay [13]; 1.45 in [15]; 0.914 in assay [16]; -0.0997 in assay [17]. Further, the composite z-score in assay [18] came to 0.858; in assay [19], 0.568; in assay [20] it was 0.664. Also, the z-score in assay [2] is 1.44 (inactive); in [3], -0.197 (inactive); in assay [4] it was 0.782 (inactive); in [6] it was -0.309 (inactive); in assay [14], -0.107 (inactive).

For `COC(=O)[C@@]1(Cc2ccc(OC)cc2)[C@H]2c3cc(C(=O)N(C)C)n(Cc4ccc(C)c(F)c4F)c3C[C@H]2CN1C(=O)c1ccccc1`, the composite z-score in assay [1] was 0.223; in [5], 2.84; in assay [7], 0.146; in [8] it was -0.268; in [9], 0.797; in assay [10], -0.0972. Also, the composite z-score in assay [11] is 0.274; in [12], 0.627; in assay [13], 0.993; in assay [15] it was 0.0253; in assay [16], -0.109; in assay [17], -0.902. Moreover, the values for the composite z-score in [18], in assay [19] and in assay [20] were 0.0502, -1.11 and 0.781, respectively. For the same compound, the z-score in assay [2] is 1.14 (inactive); in assay [3] it was 0.491 (inactive); in assay [4] it was 0.972 (inactive); in [6], -0.716 (inactive); in [14], -1.25 (inactive).

As to `CO[C@H]1COC(=O)[C@@H](C)COC(=O)[C@H](Cc2ccccc2)NC(=O)CC=C[C@H]1C`, the composite z-score in assay [1] was 0.525; in assay [5] it was -0.274; in assay [7] it was -0.302; in [8], 1.26; in assay [9] it was 0.722; in assay [10], -0.188. The composite z-score in assay [11] is 0.7; in [12], -0.416; in assay [13] it was -1.09; in [15], 0.457; in assay [16] it was 0.0364; in assay [17] it was 1.04. The composite z-score is 1.06 in assay [18], 1.5 in [19] and 1.15 in assay [20]. Moreover, the z-score was -0.662 (inactive) in [2]; -1.25 (inactive) in assay [3]; -0.544 (inactive) in [4]; 0.331 (inactive) in [6]; -0.776 (inactive) in assay [14].

These data come from PubChem BioAssay.
